# Data: the supplement of paper PMC6555819
# Key:
# Experiment in all cases: PBM binding z-score (relative to random genomic background probes); higher = stronger binding; sequences stand for … in GC…GCGATTGACAGCGTAGAATGAAGG
# [1] = system: FXR:RXRa (NR concentration 270 nM, RXRa partner concentration 90 nM)
# Outline: (§1)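 Custom Agilent 4×180K protein-binding microarrays carried double-stranded probes, each with a 34-nt variable region. These regions held direct-repeat seeds, single-nucleotide variants, half-site ablations and random human genomic background sequences. Ligand-free nuclear receptor dimers were incubated on the arrays for 1 h, antibodies against each partner (one per run) detected binding, and scanned fluorescence was regression-normalized. Binding z-scores take the random background probes as reference.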
# [2] = system: LXRa:RXRa (NR concentration 270 nM, RXRa partner concentration 90 nM)
# Outline: as §1
# [3] = system: LXRa homodimer (NR concentration 270 nM)
# Outline: as §1
# [4] = system: LXRb:RXRa (NR concentration 270 nM, RXRa partner concentration 90 nM)
# Outline: as §1
# [5] = system: LXRb homodimer (NR concentration 270 nM)
# Outline: as §1
# [6] = system: PPARa:RXRa (NR concentration 270 nM, RXRa partner concentration 90 nM)
# Outline: as §1
# [7] = system: PPARg:RXRa (NR concentration 180 nM, RXRa partner concentration 90 nM)
# Outline: as §1
# [8] = system: PPARg:RXRa 270nM:90nM, anti-RXR (NR concentration 270 nM, RXRa partner concentration 90 nM)
# Outline: as §1
# [9] = system: PPARg:RXRa 30nM:10nM, anti-RXR (NR concentration 30 nM, RXRa partner concentration 10 nM)
# Outline: as §1
# [10] = system: PPARg:RXRa 90nM:30nM, anti-RXR (NR concentration 90 nM, RXRa partner concentration 30 nM)
# Outline: as §1
# [11] = system: PPARg:RXRa DBDmut IVT, anti-RXR (DBD mutation: RXRa K156A/R161A, NR concentration 270 nM, RXRa partner concentration 90 nM)
# Outline: as §1
# [12] = system: PPARg:RXRa IVT, anti-PPARg (NR concentration 270 nM, RXRa partner concentration 90 nM)
# Outline: as §1
# [13] = system: PPARg DBDmut:RXRa IVT, anti-PPARg (DBD mutation: PPARg1 K132A/R137A, NR concentration 270 nM, RXRa partner concentration 90 nM)
# Outline: as §1
# [14] = system: PPARg DBDmut IVT, anti-PPARg (DBD mutation: PPARg1 K132A/R137A, NR concentration 270 nM)
# Outline: as §1
# [15] = system: PPARg homodimer (NR concentration 180 nM)
# Outline: as §1
# [16] = system: PXR:RXRa (NR concentration 270 nM, RXRa partner concentration 90 nM)
# Outline: as §1
# [17] = system: PXR homodimer (NR concentration 270 nM)
# Outline: as §1
# [18] = system: RARa:RXR (NR concentration 270 nM, RXRa partner concentration 90 nM)
# Outline: as §1
# [19] = system: RARa homodimer (NR concentration 270 nM)
# Outline: as §1
# [20] = system: RARb:RXRa (NR concentration 270 nM, RXRa partner concentration 90 nM)
# Outline: as §1
Sequence,PBM binding z-score [1],PBM binding z-score [2],PBM binding z-score [3],PBM binding z-score [4],PBM binding z-score [5],PBM binding z-score [6],PBM binding z-score [7],PBM binding z-score [8],PBM binding z-score [9],PBM binding z-score [10],PBM binding z-score [11],PBM binding z-score [12],PBM binding z-score [13],PBM binding z-score [14],PBM binding z-score [15],PBM binding z-score [16],PBM binding z-score [17],PBM binding z-score [18],PBM binding z-score [19],PBM binding z-score [20]
CGTCCAAGGTCCAGGTCAGTGAAAGAGACTCGAA,0.579,0.595,0.0341,0.462,-0.914,1.17,0.0886,0.162,-0.651,-0.258,0.342,0.512,-0.921,-0.937,0.811,0.618,-0.111,0.904,0.0146,2.52
CGAACTAGGTCATACAGGACAGTGAATACATTGA,3.71,2.61,0.562,1.97,0.184,4.67,7.62,6.24,3.84,5.74,8.15,8.47,4.73,2,1.93,1.48,0.551,2,0.758,3.5
TCTTGTAGATCAATAGGAGGTTAAGAAAGATCGA,0.54,1.36,0.474,0.851,0.157,1.36,0.389,1.57,2.93,2.25,1.97,0.955,0.693,0.624,0.344,0.712,0.557,1.04,0.522,0.202
AGTCAAAGTTCACTAGGTAACGGAAGATTCAGCT,4.46,5.19,2.4,3.15,1.03,4.82,6.78,6.56,3.1,5.71,2.88,4.85,0.928,0.734,2.34,4.05,2.12,3.09,1.02,4.71
TTTTGTAGATCAGCAGGTTAAGAAAGCTGGCCAA,-0.421,-0.315,-0.236,0.141,-0.319,0.634,-0.106,0.922,0.508,0.797,0.508,1.04,-0.105,0.632,0.357,0.0195,-0.117,0.084,0.0423,0.0903
GCCGCTAGGTCAGGTTGGTCAGCTAACGGGTACG,1.23,0.593,-0.167,0.545,-0.194,1.41,0.278,0.955,-0.607,0.0187,2.34,1.64,-0.905,-1.32,0.576,0.356,-0.526,0.716,-0.74,3.27
ATCTCTAGGTAAAGTGCAGTGAAAGATCGATAGA,0.236,0.336,-0.00202,-0.0786,0.221,0.525,0.843,2.05,0.6,1.67,2.44,1.95,0.431,0.336,0.363,-0.0343,0.194,0.372,0.333,0.504
GCTCGGAGGAGAAGGTCAGAGCTTTGTCCGTAGA,0.655,0.736,-0.584,0.516,-1.44,1.79,-0.0558,0.967,-0.721,0.353,-0.348,0.169,-0.938,-2.35,0.184,1.06,-1.02,1.58,-1,2.3
CATACAGGGTCAGCTAGGCCAGAATAGGGACGGC,4.83,3.22,-0.0324,2.38,-0.0852,4.55,3.66,3.09,0.879,2,0.915,2.41,0.965,0.203,0.999,2.22,0.0161,2.91,0.818,4.16
GGAACGAGGACAAAGTTGATAGCATCTGTCGACG,-0.0589,-0.208,-0.722,-0.455,-0.842,2.4,4.11,5.44,3.91,5.14,1.35,1.44,-0.283,-0.95,-0.0718,-0.043,-0.312,0.0802,0.0714,0.942
TCATCTAGGTAAACAGGTGAAAGTCCGTAAGTTA,1.02,0.956,0.17,1.04,0.174,2.4,3.14,3.94,3.92,3.86,4.8,5.11,1.31,1.14,0.609,0.409,0.487,0.888,0.849,0.534
AGTCAAAGTTCAGGGCGAGGTAACGTAAAGCACG,4.49,4.03,1.39,2.27,0.321,3.75,5.2,5.24,1.76,4.08,0.0616,2.24,-0.0376,0.418,2.91,3.19,1.1,2.93,1.23,4.49
GGAACGACGGCATTCGAGTTGATAGCATGGCGAT,-0.557,-0.773,-0.583,-0.948,-1.04,-0.735,0.532,-0.612,-0.766,-0.917,-0.236,-0.897,-0.871,-0.489,-1.13,-0.589,-0.529,-0.766,-0.761,-1.24
CCTACTGGGCCATTCAGAGCTCATTGATCATATG,-0.592,-0.786,-0.476,-0.728,-0.785,0.169,0.223,0.0807,-0.459,-0.224,4.75,3.12,-0.435,-0.6,-0.275,-0.612,-0.562,-0.258,-0.409,-0.143
TGAATGAGGTTAAAGATAAGGGAACGTGGCGTCG,2.65,2.28,0.104,1.5,0.393,3.54,2.88,3.98,1.97,3.5,2.35,2.62,1.71,0.597,0.427,1.37,0.106,2.09,-0.181,2.04
